An excerpt weighted towards active compounds, which were near 0.1% of everything screened.
Eya2 inh: inhibitors of human Eya2 phosphatase activity. hit rate 0.006% among 330,000. Potency, µM (series often up to 76.9 µM), for the others: at the top dose activity, negative = inhibition, usual class: inhibitors. O00167. AID 488837. recombinant Eya2, OMFP fluorescence dephosphorylation (OMFP is methylfluorescein phosphate)
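Eya2 protein (added as 0.2 uM solution) was preincubated with compound for 10 min at ambient temperature in 50 mM HEPES pH 7.5, 50 mM NaCl, 5 uM MgCl2, 0.05% BSA, 1 mM DTT. OMFP (added at 50 uM) then reacted 10 min; fluorescence read at 485/525 nm.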
MmCpn inh: inhibitors of Methanococcus maripaludis chaperonin TRiC (MmCpn); purified Mm-Cpn ATPase, ADP Transcreener TR-FRET; Potency, µM (highest dose often 76.9 µM), inactives show at the highest dose activity, negative = inhibition, actives largely listed as inhibitors; hit rate 0.031% among 330,000; AID 504842; also: nearly all actives have a fitted effect of over 80% in size
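ATPase turnover read by TR-FRET ADP competition (Eu cryptate antibody/ADP-d2, 665/590 nm): 10uM ATP final, 25nM Mm-CPN final, 30 min 37degC after 10-min compound preincubation, pH 7.4 Tris/KCl/MgCl2/DTT buffer.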
N370S GC: N370S glucocerebrosidase modulation, Gaucher chaperone candidate | Potency, µM (series often up to 59.4 µM), inactives show at the highest dose activity change, negative = inhibition, most hits filed as inhibitors | P04062 | N370S GC spleen homogenate, 4MU-glucoside fluorescence | hit rate 0.092% among 330,000;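 also: 0% = full enzyme activity and -100% = no enzyme basal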
USP2a block: inhibitors of human ubiquitin-specific protease USP2a | O75604 | USP2 core, Ub-CHOP2 coupled fluorogenic reporter, 485/531 | Potency, µM (highest dose often 38.3 µM), without a hit: at the top dose activity change, negative = inhibition, most hits filed as inhibitors | hit rate 0.01% among 330,000;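 also: plate controls were DMSO wells for no effect and full inhibition by NEM control for full effect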
Target sequence (O75604 whole entry, looked up): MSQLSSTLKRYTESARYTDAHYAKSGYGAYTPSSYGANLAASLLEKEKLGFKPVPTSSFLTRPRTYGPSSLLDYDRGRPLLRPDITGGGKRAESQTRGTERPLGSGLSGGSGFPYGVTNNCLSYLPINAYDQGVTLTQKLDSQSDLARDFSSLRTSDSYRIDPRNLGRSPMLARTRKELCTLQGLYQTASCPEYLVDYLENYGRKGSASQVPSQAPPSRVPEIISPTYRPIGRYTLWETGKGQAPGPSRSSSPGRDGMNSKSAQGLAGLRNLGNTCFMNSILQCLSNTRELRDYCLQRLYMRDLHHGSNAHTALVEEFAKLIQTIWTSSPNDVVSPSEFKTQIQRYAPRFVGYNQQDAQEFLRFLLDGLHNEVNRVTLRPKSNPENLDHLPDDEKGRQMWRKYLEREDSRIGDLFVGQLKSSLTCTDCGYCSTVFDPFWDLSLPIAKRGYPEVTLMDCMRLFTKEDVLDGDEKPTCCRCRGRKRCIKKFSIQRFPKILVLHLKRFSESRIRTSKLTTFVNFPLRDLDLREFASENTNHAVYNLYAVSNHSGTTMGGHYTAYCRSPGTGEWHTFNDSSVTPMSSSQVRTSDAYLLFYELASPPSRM
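Deubiquitinase activity read as fluorescence (485/531 nm) after Ub-CHOP2 cleavage activates the enterokinase reporter on its substrate; USP2 core 10nM, Ub-CHOP2 and substrate 25nM each, 30min compound preincubation then 60min RT; data normalized to NEM, curves fitted.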
* hit, by the source's call; ? = inconclusive; . = no result shown; [ ] = dose if it differs, or a comment. Calls follow the shape of the dose curve; as a rule, active = well fitted curve in the direction sought with a large enough effect; inconclusive = small, poorly fitted or top-dose-only effect, or another doubt; inactive = no such curve, though single readings can be large; an effect the other way counts as inactive or inconclusive. Unless noted, % is scaled to controls: 0 for no effect and ±100 for the full control effect; potency is read from the fitted curve at half-maximal effect.

SMILES	Eya2 inh	MmCpn inh	N370S GC	USP2a block
C[N+](C)(C)CCC(=O)c1cccc2ccccc12	.	.	-7%	.
Cc1ccccc1-c1nc(NCc2cccs2)c2ccccc2n1	.	.	7.1µM*	.
COc1ccc(OC)c(C2=Nn3c(nnc3-c3ccccc3OC)SC2)c1	.	.	-6%	.
CC(=O)OCC1OC(C#Cc2ccc(F)cc2F)C=CC1OC(C)=O (configuration not stated)	.	.	-21%[12.8 µM]	.
CCOc1ccc(NC(=S)N(CCc2c(C)[nH]c3ccc(C)cc23)Cc2ccncc2)cc1	3%	0%	14µM*	-2%
CC1(C)C(=O)C=C[C@@]2(C)C1C=C[C@@]1(C)C2CC[C@@]2(C)C(c3ccoc3)OC(=O)C3OC312 (some centres not stated)	.	.	8%	.
CC[C@H](C)[C@H](NC(=O)CNC(=O)[C@@H](NC(=O)[C@@H](NC(=O)[C@H](Cc1ccc(O)cc1)NC(=O)[C@H](CC(C)C)NC(=O)[C@H](C)NC(=O)[C@H](CCC(N)=O)NC(=O)CNC(=O)[C@@H]1CCCN1C(=O)CNC(=O)[C@H](Cc1ccccc1)NC(=O)[C@H](Cc1cnc[nH]1)NC(=O)[C@@H](NC(=O)CNC(=O)[C@H](CCCNC(=N)N)NC(=O)[C@H](CCCNC(=N)N)NC(=O)[C@@H](NC(=O)[C@H](CC(N)=O)NC(=O)[C@@H](N)CS)[C@@H](C)O)[C@@H](C)CC)[C@@H](C)O)[C@@H](C)O)C(=O)O	.	.	-9%	.
O=C(O)C1C2C=CC(C2)C1C(=O)Nc1ccc2c(c1)OCCO2 (configuration not stated)	2%	0%	8%	0%
COc1cc(O)c2c(c1)oc(=O)c1c3cc(O)c(O)cc3oc21	.	.	-23%	.
Cc1c(C(=O)N2CCOCC2)oc2ccc(S(=O)(=O)N3CCCC3)cc12	-1%	35µM*	0%	-1%
FC(F)(F)c1ccccc1-c1nc(NCc2cccs2)c2ccccc2n1	.	.	-28%	.
Oc1cccc(Nc2nc(-c3ccccc3Cl)nc3ccccc23)c1	0%	-1%	1µM*	4%
COc1ccc(-c2cn3c(C)c(C(=O)Nc4ccncc4)sc3n2)cc1	18%	45µM*	0%	1%
C#C[C@]1(O)CC[C@H]2[C@@H]3CCC4=Cc5oncc5CC4(C)[C@H]3CCC21C (some centres not stated)	-8%	.	.	.
CC(=O)Nc1ccc(S(=O)(=O)Nc2ccc([N+](=O)[O-])cc2)cc1	.	.	16µM*	.
O=C(COc1cccc(Cl)c1)Nc1nc(-c2ccc(S(=O)(=O)N3CCOCC3)cc2)cs1	-1%	40µM*	29%	-7%
COc1cc(F)cc(-c2ccc3c(c2)c(-c2cccs2)c(-c2cc(OC)cc(OC)c2)n3C)c1	8%	22µM*	.	-5%
COC(=O)CNc1c(-c2ccccc2)nc2ccc(Br)cn12	-36%	0%	11µM*	-2%
COC(=O)c1c(NC(=O)COC(=O)CCNS(=O)(=O)c2ccc(NC(C)=O)cc2)sc(C)c1C	-14%	1%	8.9µM*	0%
CN(C)c1ccc(NC(=O)C2C3C=CC(C3)C2C(=O)O)cc1 (configuration not stated)	-13%	25µM*	-11%	0%
Cc1ccc2sc(N(CCCN(C)C)C(=O)c3ccc(S(=O)(=O)N(C)C4CCCCC4)cc3)nc2c1C	-10%	0%	20µM*	3%
C=CCc1c(C)nc(-c2ccccc2)nc1N/N=C(\C)c1ccc(N)cc1	-23%	0%	13µM*	-2%
Cc1ccc2c(c1)c1c(n2CC(O)CNC(CO)(CO)CO)CCCC1 (configuration not stated)	0%	-1%	11µM*	1%
c1ccc(CN2CCC(Nc3nc(-c4cccs4)nc4ccccc34)CC2)cc1	-17%	-3%	10µM*	-13%
CCOC(=O)OCC1OC(c2ccc(C(C)=O)cc2)C=CC1OC(=O)OCC (configuration not stated)	.	.	3%[12.8 µM]	.
SMILES	Eya2 inh	MmCpn inh	N370S GC	USP2a block
c1ccc(-c2nc(NCc3cccs3)c3ccccc3n2)cc1	6%	0%	?	5%
Cc1ccccc1Nc1oc(-c2ccccc2)nc1-c1cccc2ccccc12	.	.	-6%	.
C=CCn1c(=S)[nH]c2scc(-c3cccs3)c2c1=O	5%	50µM*	-5%	11%
C/C(N[C@@H]1CSCC1O)=C1/C(=O)CC2[C@@H]1C2(C)C (some centres not stated)	.	.	-2%	.
Clc1ccccc1-c1nc(NCc2cccs2)c2ccccc2n1	.	.	7.1µM*	.
C=CCc1c(C)nc(-c2ccccc2)nc1N/N=C/c1ccncc1	-9%	-3%	?	4%
c1csc(CNc2nc(-c3cccs3)nc3ccccc23)c1	2%	-17%	18µM*	-9%
CCN1/C(=C/C=C/C=C/c2sc3ccccc3[n+]2CC)Sc2ccccc21	-7%	32µM*	-21%	?
Clc1ccc2c(c1)C(N1CCNCC1)Cc1ccccc1S2 (configuration not stated)	-9%	0%	?	3%
CN1CCN(C2Cc3ccccc3Sc3ccc(S)cc32)CC1 (configuration not stated)	.	.	13µM*	.
N#Cc1ccc(-c2csc(NC(=O)c3ccc(N4C(=O)CCC4=O)cc3)n2)cc1	3%	32µM*	20%	2%
CN1CCN(c2ncc3nc(-c4cc(F)cc(F)c4)c(=O)n(CCC#N)c3n2)CC1	.	.	4%	.
COC(=O)C1=C(C)N(Cc2ccccc2)C(=S)N[C@H]1CCc1ccccc1	3%	-7%	-15%	0%
C[C@H](CO)N1C[C@H](C)[C@@H](CN(C)C(=O)Nc2ccc(C(F)(F)F)cc2)Oc2c(cccc2N(C)C)C1=O	-29%	4µM*	.	1%
O=S(=O)(NC1c2cccc3cccc(c23)C1N1CCNCC1)c1ccc(Cl)cc1 (configuration not stated)	6%	1%	7.1µM*	2%
CCc1ccc(OCc2ccccc2C(=O)Nc2ccc3nc(C)cc(N)c3c2)cc1	.	.	-25%	.
COc1cc(/C=N/n2c(-c3ccccc3)n[nH]c2=S)ccc1O	7%	-2%	14µM*	0%
COC(=O)Nc1c(-c2ccccc2)nc2ccc(Cl)cn12	-6%	0%	-6%	2%
CN(C)c1ccc2c(-c3ccccc3)c3ccc(=[N+](C)C)cc-3oc2c1	.	.	1%	.
C=CCc1c(C)nc(-c2ccccc2)nc1N/N=C/c1ccccc1	-4%	-1%	16µM*	2%
COC(=O)c1c(NC(=O)COC(=O)CCNS(=O)(=O)c2ccccc2)sc(C)c1C	-5%	1%	0%	-4%
O=S(=O)(CCc1ccccc1)c1nc2ccccc2s1	.	.	8%	.
CCC1(CC)C(=O)C2=C3C1[C@H](C(=O)OC)CC(C(=O)OC)C[C@H]3[C@H]1C(=O)N(C)C(=O)[C@H]1[C@H]2C (some centres not stated)	.	.	-10%	.
O=C1/C(=C/c2ccc(O)c(O)c2)Oc2ccccc21	.	.	3%	.

Assay outcomes from PubChem.
